# In PubChem BioAssay:
# The source made the active and inactive calls. Unless noted, the rule behind the calls is not given here.
# How the values were obtained:
# [1] = resazurin metabolic signal in HepG2 cells – cell-based, resazurin fluorescence, 24 h, PK04 Diversity Set, profiling panel (AID 1172); settings: HepG2 viability, higher = more signal
# [2] = budding yeast growth changes without added modifier – OD600, strain BY4716, 24 h, basal condition, primary screen (AID 1173); settings: S. cerevisiae BY4716 growth, OD600, 24 h; higher = more signal, called active from +8 up or from −8 down
# [3] = viability profiling in MM1S myeloma cells – cell-based, resazurin fluorescence, basal, 24 h, PK04 Diversity Set, profiling panel (AID 1174); settings: higher = more signal, called active from +8 up or from −8 down;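 note: MM1S multiple myeloma cell line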
# [4] = biological target: Dihydroorotate dehydrogenase (quinone), mitochondrial (Plasmodium falciparum (isolate 3D7)) (UniProt Q08210); assay: inhibition of P. falciparum DHODH – biochemical, C-terminal His tag, absorbance 600 nm, primary screen (AID 1175); settings: PfDHODH enzyme, DCIP absorbance 600 nm; higher = more signal, called active from +8 up or from −8 down;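 note: recombinant parasite enzyme with a five histidine tag at its C terminus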
# [5] = inhibition of PAO1 biofilm formation – strain PAO1, LB-PBS medium, absorbance 600 nm, primary screen (AID 1176); settings: P. aeruginosa PAO1 growth/biofilm, A600, 12 h; higher = more signal
# [6] = growth modulation of vineyard yeast isolate – strain RM11-1a, OD600, basal, 24 h, primary screen (AID 1177);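 note: cultures grown under basal conditions with no added stressor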; settings: S. cerevisiae RM11-1a growth, OD600, 24 h; higher = more signal, called active from +8 up or from −8 down
# [7] = growth of efflux-deficient E. coli DRC39 – strain DRC39, OD650, 24 h, E. coli filamentation inducers, primary screen (AID 1178);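 note: growth measured as culture turbidity by optical density at 650 nm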; settings: E. coli DRC39 acrAB, higher = more signal, called active from +8 up or from −8 down
# [8] = growth of efflux-deficient E. coli DRC39 – strain DRC39, OD650, 48 h, E. coli filamentation inducers, primary screen (AID 1179);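 note: screen aims at cell division blockers that make cells filament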; settings: E. coli DRC39 delta-acrAB growth, higher = more signal, called active from +8 up or from −8 down
# [9] = viability profiling in RPMI8226 myeloma cells – cell-based, resazurin fluorescence, basal, 24 h, PK04 Diversity Set, profiling panel (AID 1180); settings: higher = more signal;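 note: RPMI8826 multiple myeloma cell line at 5000 cells per well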
# [10] = biological target: E3 ubiquitin-protein ligase XIAP (Homo sapiens) (UniProt P98170); assay: small molecules binding XIAP protein – biophysical, small-molecule microarray, fluorescence 635 nm, primary screen (AID 1181); settings: higher = more signal;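 note: score merges 667 nm emission and signal to noise over triplicate slides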
# [11] = system: XIP peptide (Xip251-270) binding; assay: XIP fragment 251-270 binding compounds – biochemical, small-molecule microarray, fluorescence 635/667 nm, 0.1 µg/mL protein, primary screen (AID 1182); settings: fluorescent protein binding, 635 nm, higher = more signal, called active from +8 up or from −8 down
# XIP peptide (Xip251-270) = assay: compounds binding XIP fragment 251-270 – biochemical, small-molecule microarray, fluorescence 635/667 nm, 0.5 µg/mL protein, primary screen (AID 1183); settings: fluorescence 635 nm, higher = more signal
# [12] = blood-stage malaria parasite viability loss – strain 3D7, DAPI fluorescence, 100 nL, primary screen (AID 1184);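 note: parasites grown inside human red blood cells in medium with human serum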; settings: P. falciparum 3D7 growth, 3 d, higher = more signal
# [13] = biological target: Homeobox protein Hox-A13 (Mus musculus) (UniProt Q62424); assay: disruptors of Hoxa13 oligonucleotide interaction – biochemical, fluorescence polarization, labeled oligonucleotide, primary screen (AID 1185); settings: Hoxa13:DNA binding, 15 min, higher = more signal, called active from +8 up or from −8 down
# [14] = blockers of DNA damage checkpoint Chk1 activation – imaging, HeLa, hydroxyurea, phospho-Chk1 antibody, percent positive cells, primary screen (AID 1186); settings: hydroxyurea-induced phospho-Chk1 immunofluorescence imaging, higher = more signal
# [15] = blockers of DNA damage checkpoint Chk1 activation – imaging, HeLa, hydroxyurea, phospho-Chk1 nuclear intensity, primary screen (AID 1187); settings: hydroxyurea-induced phospho-Chk1 immunofluorescence imaging, higher = more signal
# Sequence of Homeobox protein Hox-A13 (Mus musculus) (Q62424 whole entry, looked up): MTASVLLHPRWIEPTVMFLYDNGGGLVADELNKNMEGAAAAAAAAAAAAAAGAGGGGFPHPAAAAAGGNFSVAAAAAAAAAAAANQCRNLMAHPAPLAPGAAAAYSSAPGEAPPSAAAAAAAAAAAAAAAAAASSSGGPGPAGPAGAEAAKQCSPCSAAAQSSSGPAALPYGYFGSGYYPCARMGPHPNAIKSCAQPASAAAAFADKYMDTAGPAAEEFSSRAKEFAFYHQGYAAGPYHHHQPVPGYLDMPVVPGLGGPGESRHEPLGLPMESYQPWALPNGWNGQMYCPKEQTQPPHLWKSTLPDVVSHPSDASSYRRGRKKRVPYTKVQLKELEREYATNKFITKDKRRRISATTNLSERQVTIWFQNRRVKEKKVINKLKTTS
# Sequence of E3 ubiquitin-protein ligase XIAP (Homo sapiens) (P98170 whole entry, looked up, the tested form may be a part): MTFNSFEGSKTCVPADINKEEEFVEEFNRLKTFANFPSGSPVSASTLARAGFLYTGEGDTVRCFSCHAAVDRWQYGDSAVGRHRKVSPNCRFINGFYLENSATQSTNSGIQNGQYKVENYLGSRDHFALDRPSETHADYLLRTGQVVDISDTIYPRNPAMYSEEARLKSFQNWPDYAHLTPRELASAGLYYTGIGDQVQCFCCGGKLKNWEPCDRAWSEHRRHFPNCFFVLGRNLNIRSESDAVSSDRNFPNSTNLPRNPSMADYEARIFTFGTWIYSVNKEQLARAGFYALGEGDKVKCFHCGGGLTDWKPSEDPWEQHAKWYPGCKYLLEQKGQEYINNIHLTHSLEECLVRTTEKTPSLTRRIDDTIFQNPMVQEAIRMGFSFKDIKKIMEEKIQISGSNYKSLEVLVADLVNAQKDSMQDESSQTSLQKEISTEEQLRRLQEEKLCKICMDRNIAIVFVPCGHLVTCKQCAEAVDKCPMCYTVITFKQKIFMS
# Sequence of Dihydroorotate dehydrogenase (quinone), mitochondrial (Plasmodium falciparum (isolate 3D7)) (Q08210 whole entry, looked up): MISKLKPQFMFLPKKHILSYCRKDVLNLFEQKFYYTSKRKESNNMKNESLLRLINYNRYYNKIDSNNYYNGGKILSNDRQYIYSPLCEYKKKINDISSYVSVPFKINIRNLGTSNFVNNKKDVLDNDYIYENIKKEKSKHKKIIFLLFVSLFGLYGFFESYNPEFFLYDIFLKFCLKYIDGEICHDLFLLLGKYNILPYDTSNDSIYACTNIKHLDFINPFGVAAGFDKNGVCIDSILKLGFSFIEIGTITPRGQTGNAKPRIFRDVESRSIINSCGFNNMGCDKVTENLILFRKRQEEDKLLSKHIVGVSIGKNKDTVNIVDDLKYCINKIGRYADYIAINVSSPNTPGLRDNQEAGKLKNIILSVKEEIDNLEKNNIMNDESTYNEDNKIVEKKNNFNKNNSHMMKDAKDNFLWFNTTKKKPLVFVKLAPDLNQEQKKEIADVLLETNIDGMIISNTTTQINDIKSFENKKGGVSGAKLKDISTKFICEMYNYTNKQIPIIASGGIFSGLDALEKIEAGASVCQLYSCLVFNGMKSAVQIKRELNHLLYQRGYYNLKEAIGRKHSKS
SMILES,z-score [1],z-score [2],z-score [3],composite z-score [4],z-score [5],z-score [6],z-score [7],z-score [8],z-score [9],composite z-score [10],composite z-score [11],composite z-score (XIP peptide (Xip251-270)),z-score [12],z-score [13],z-score [14],z-score [15]
COCCOC(=O)N1C(=O)[C@@]2(c3cc(C#CCC(C(=O)OC)C(=O)OC)ccc31)[C@H](c1ccc(OCCO)cc1)N1[C@H](c3ccccc3)[C@H](c3ccccc3)OC(=O)[C@H]1[C@@H]2C(=O)NC[C@H](O)c1ccccc1,0.11,2.19 (inactive),0.241 (inactive),0.0044 (inactive),2.7 (inactive),3.3 (inactive),0.732 (inactive),0.855 (inactive),-0.957,0.19,0.234 (inactive),0.851,-2.16,0.738 (inactive),-0.411 (inactive),-0.397 (inactive)
CC1CC/C=C\[C@H]2OC34C=CCN(Cn5nnc6ccccc65)C(=O)[C@H]3N(CCCO)C(=O)[C@@H]4C2C(=O)O1 (some centres undefined),-0.0236,1.06 (inactive),0.502 (inactive),0.317 (inactive),-0.221 (inactive),0.801 (inactive),0.0706 (inactive),-0.0371 (inactive),0.623,0.244,0.75 (inactive),0.13,-0.0633,-5.65 (inactive),-0.86 (inactive),-0.909 (inactive)
C=CCOC(=O)[C@@H]1[C@H]2C(=O)O[C@H](c3ccccc3)[C@H](c3ccccc3)N2[C@H](c2ccc(OCCOC(=O)[C@H]3C[C@H]4C(=O)N[C@@H](Cc5ccccc5)C(=O)N4[C@H]3c3ccc(O)cc3)cc2)[C@@]12C(=O)Nc1ccc(I)cc12,-0.0291,-0.149 (inactive),-1.98 (inactive),-8.55 (active),0.932 (inactive),2.52 (inactive),-1.52 (inactive),-1.06 (inactive),-1.01,-0.187,2.09 (inactive),0.81,0.265,6.27 (inactive),-0.177 (inactive),-0.343 (inactive)
CCN(CC)c1ccc(N2CC=CC34O[C@@H]5C=CCCOC(=O)C5[C@H]3C(=O)N(CCCO)[C@@H]4C2=O)cc1 (some centres undefined),-0.704,-1.25 (inactive),0.61 (inactive),-0.429 (inactive),0.525 (inactive),-0.294 (inactive),1.21 (inactive),0.764 (inactive),0.237,-0.516,-0.658 (inactive),-0.588,-1.49,-3.95 (inactive),-0.28 (inactive),-0.816 (inactive)
O=C1O[C@@H](c2ccccc2)[C@@H](c2ccccc2)N2[C@@H](c3ccc(O)cc3)[C@]3(C(=O)Nc4ccc(C#CCCO)cc43)[C@@H](C(=O)N3CCCCCCC3)[C@H]12,-0.348,0.176 (inactive),-0.161 (inactive),1.29 (inactive),1.01 (inactive),0.524 (inactive),0.0109 (inactive),-0.787 (inactive),-0.53,0.567,0.868 (inactive),0.876,-1.1,1.7 (inactive),-0.149 (inactive),-0.56 (inactive)
C=CC[C@]1(C(=O)NCCN2CCOCC2)N=C(c2ccc(OCCCO)cc2)O[C@H]1c1ccccc1N=[N+]=[N-],-0.153,-1.51 (inactive),0.0032 (inactive),0.918 (inactive),-0.251 (inactive),0.393 (inactive),2.29 (inactive),0.746 (inactive),-0.414,0.113,3.25 (inactive),0.819,-2.27,-3.35 (inactive),-0.56 (inactive),-0.265 (inactive)
C=CCN1Cc2ccccc2C[C@]2(N=C(c3ccc(OCCCO)cc3)O[C@@H]2c2ccccc2)C1=O,-0.677,-1.35 (inactive),-2.24 (inactive),-1.1 (inactive),1.32 (inactive),-0.211 (inactive),1.13 (inactive),1.09 (inactive),-2.07,-0.186,1.27 (inactive),0.824,-2.31,-3.62 (inactive),-0.802 (inactive),-0.978 (inactive)
CN(C)CCCC[C@@H]1NC(=O)[C@@H]2C[C@H](C(=O)NCc3ccc(F)cc3)[C@H](c3cccc(OCCO)c3)N2C1=O,-0.487,-0.889 (inactive),0.0458 (inactive),-0.366 (inactive),0.199 (inactive),-0.889 (inactive),0.797 (inactive),0.83 (inactive),0.293,0.0808,0.658 (inactive),0.813,-0.459,-3.36 (inactive),0.445 (inactive),0.314 (inactive)
OCCCc1cc[n+](Cc2cccc(OC(F)(F)F)c2)cc1,0.887,-1.08 (inactive),0.499 (inactive),-3.59 (inactive),0.0898 (inactive),0.616 (inactive),0.453 (inactive),0.159 (inactive),-0.326,0.337,0.307 (inactive),0.768,-1.47,-3.06 (inactive),-0.284 (inactive),-0.678 (inactive)
COCCOC(=O)N1C(=O)[C@@]2(c3cc(C#CC4=CCCCC4)ccc31)[C@H](C(=O)N1CCN(c3ncccn3)CC1)[C@H]1C(=O)O[C@H](c3ccccc3)[C@H](c3ccccc3)N1[C@@H]2c1ccc(OCCO)cc1,0.156,1.31 (inactive),0.162 (inactive),-0.204 (inactive),3.13 (inactive),1.69 (inactive),0.208 (inactive),-0.564 (inactive),-0.147,-0.0389,0.499 (inactive),0.463,-2.08,1.96 (inactive),0.0924 (inactive),0.501 (inactive)
COCCOC(=O)N1C(=O)[C@@]2(c3cc(C#Cc4ccc(OC)cc4)ccc31)[C@H](c1ccc(O)cc1)N1[C@H](c3ccccc3)[C@H](c3ccccc3)OC(=O)[C@H]1[C@@H]2C(=O)N1CCN(c2ncccn2)CC1,0.202,1.03 (inactive),0.292 (inactive),0.0094 (inactive),0.173 (inactive),1.75 (inactive),0.307 (inactive),-0.0695 (inactive),0.138,-0.224,0.164 (inactive),0.596,-1.86,-0.821 (inactive),0.187 (inactive),0.302 (inactive)
Cc1ccc(S[C@]2(C(=O)NCCN3CCOCC3)CC(=O)N(C3CCCCC3)[C@@H]2c2ccc(CO)cc2)cc1,0.375,0.436 (inactive),0.511 (inactive),0.113 (inactive),0.186 (inactive),-0.463 (inactive),0.048 (inactive),-0.483 (inactive),0.838,0.0024,-0.202 (inactive),0.886,-0.75,-4 (inactive),-0.0334 (inactive),0.206 (inactive)
Cc1ccc(N2C(=O)c3ccccc3[C@@H](C(=O)NCC(C)C)[C@@H]2c2ccc(CO)cc2)nc1,-0.324,0.0089 (inactive),0.439 (inactive),0.351 (inactive),0.348 (inactive),-0.746 (inactive),0.483 (inactive),0.603 (inactive),0.68,-0.148,0.184 (inactive),0.934,0.524,-0.985 (inactive),-0.275 (inactive),-0.387 (inactive)
COc1ccccc1CN1C(=O)c2ccccc2[C@](Cc2ccccc2I)(C(=O)NC2CC2)[C@@H]1c1ccc(CO)cc1,-0.246,0.329 (inactive),-0.185 (inactive),0.629 (inactive),0.0714 (inactive),1.66 (inactive),0.127 (inactive),0.877 (inactive),-0.198,0.591,-0.259 (inactive),0.823,-2.22,-4.79 (inactive),-0.145 (inactive),0.548 (inactive)
